Reference: PubChem BioAssay (NCATS)
Records with an inconclusive call do not appear. Entries that show only a call come without a potency. Active and inactive are the calls of the source. Calls follow the shape of the dose curve; as a rule, active = well fitted inhibition curve with a large enough effect; inconclusive = small, poorly fitted or top-dose-only effect, or effect the other way; inactive = flat fitted curve, though single readings scatter.
Potency is read from the fitted curve at half-maximal effect.

These molecules were tested against ATP-dependent 6-phosphofructokinase (Trypanosoma brucei brucei) (UniProt O15648) (assay: qHTS Assay to Find Inhibitors of T. brucei phosphofructokinase: hit validation (AID 492961)). Settings: T. brucei PFK, ADP-Glo luminescence; series mostly up to 51.4 µM.
Sequence of ATP-dependent 6-phosphofructokinase (Trypanosoma brucei brucei) (O15648 whole entry, looked up): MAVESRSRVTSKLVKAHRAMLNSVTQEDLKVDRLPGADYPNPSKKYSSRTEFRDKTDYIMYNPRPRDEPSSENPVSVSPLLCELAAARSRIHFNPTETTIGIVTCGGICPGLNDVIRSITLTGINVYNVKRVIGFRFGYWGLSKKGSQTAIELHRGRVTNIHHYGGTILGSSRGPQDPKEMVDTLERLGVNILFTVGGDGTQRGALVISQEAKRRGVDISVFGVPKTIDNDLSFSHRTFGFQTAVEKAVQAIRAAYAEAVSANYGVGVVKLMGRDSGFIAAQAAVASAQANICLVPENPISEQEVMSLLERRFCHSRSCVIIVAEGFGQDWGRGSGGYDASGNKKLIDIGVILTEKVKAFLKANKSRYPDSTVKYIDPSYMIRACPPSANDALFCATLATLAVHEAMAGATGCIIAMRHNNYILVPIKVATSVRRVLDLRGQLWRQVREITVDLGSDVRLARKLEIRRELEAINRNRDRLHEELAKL
Summary of the method: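 In this biochemical qHTS validation, titrated compounds were tested against 1.25 nM PFK with 0.1 mM ATP and 0.5 mM F6P. Percent activity came from controls lacking or containing enzyme.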
In the case of O=Cc1ccco1, the Potency is reported as “inactive”.
C[C@H]1CC[C@@H]2[C@@H](C)[C@H]3[C@H](C[C@H]4[C@@H]5CC=C6CC(O[C@@H]7O[C@H](CO)[C@H](O)[C@H](O[C@@H]8O[C@H](CO)[C@@H](O)[C@H](O)[C@H]8O)[C@H]7O[C@H]7O[C@@H](C)[C@H](O)[C@@H](O)[C@H]7O)CC[C@]6(C)[C@H]5CC[C@]34C)N2C1 (some centres undefined) was tested, and the Potency was “inactive”.
C#CC(C)(O)CC (centres undefined) was tested, and the Potency was “inactive”.
With COC1=CC=C2[C@H]3Cc4ccc(OC)c5c4[C@@]2(CCN3C)[C@H]1O5 the Potency was “inactive”.
For CCC1(CC)C(=O)NC(=O)N(C)C1=O, the Potency was “inactive”.
In the case of N#CC1(N2CCCCC2)CCCCC1, the Potency is reported as “inactive”.
For ClC(Cl)(Cl)Cl, the Potency was “inactive”.
For CCCCNCC(O)c1ccc(O)cc1 (centres undefined), the Potency was “inactive”.
In the case of CCN(CC)C(=O)/C(Cl)=C(\C)OP(=O)(OC)OC, the Potency is reported as “inactive”.
C=CCN1CC[C@]23c4c5ccc(O)c4O[C@H]2[C@@H](O)C=C[C@H]3[C@H]1C5 was tested, and the Potency was “inactive”.
For CNC(C)C(O)c1ccc(O)cc1 (centres undefined), the Potency was “inactive”.
O=C(O)C(Cl)(Cl)Cl was tested, and the Potency was “inactive”.
For FC(F)OC(F)(F)C(F)Cl (centres undefined), the Potency was “inactive”.
With c1csc(C2(N3CCCCC3)CCCCC2)c1 the Potency was “inactive”.
C[C@H]1CCC[C@H](O)CCCCCc2cc(O)cc(O)c2C(=O)O1 was tested, and the Potency was “inactive”.
For Oc1cccc[c]1[Hg][Cl], the Potency was 5.62 µM (active).
With S=C(S)N1CCNCC1 the Potency was “inactive”.
O=S(=O)(O)c1cc(O)ccc1O was tested, and the Potency was “inactive”.
With O=C1CN(O)C(c2ccccc2)=c2cc(Cl)ccc2=N1 the Potency was “inactive”.
For F/C(COc1ccc2c(c1)[nH]c1ccccc12)=C1/CN2CCC1CC2, the Potency was “inactive”.
In the case of O=[N+]([O-])C(Br)(CO)CO, the Potency is reported as 8.91 µM (active).
CN1[C@@H]2CC[C@H]1CC(OC1c3ccccc3CCc3ccccc31)C2 (some centres undefined) was tested, and the Potency was “inactive”.
With CCC1C(C)=NN=C(c2ccc(OC)c(OC)c2)c2cc(OC)c(OC)cc21 (centres undefined) the Potency was “inactive”.
In the case of O=C(OCCN1CCCCC1)C(O)(c1ccccc1)c1ccccc1, the Potency is reported as “inactive”.
With CNC1(c2ccccc2Cl)CCCCC1=O (centres undefined) the Potency was “inactive”.
For O=C/C=C/c1ccccc1, the Potency was “inactive”.
With CC(C)Nc1ccc(Nc2ccccc2)cc1 the Potency was “inactive”.
In the case of N#CN, the Potency is reported as “inactive”.
For CCCCCCCCOC(=O)c1ccccc1C(=O)OCCCCCCCC, the Potency was “inactive”.
In the case of CCC1(c2ccccc2)C(=O)NC(=O)NC1=O, the Potency is reported as “inactive”.
For [O]=[Cd], the Potency was “inactive”.
In the case of C=CCN=C=S, the Potency is reported as “inactive”.
With CCOP(=O)(OCC)O/C(=C/Cl)c1ccc(Cl)cc1Cl the Potency was “inactive”.
In the case of CCCC(=O)OC(C(Cl)(Cl)Cl)P(=O)(OC)OC (centres undefined), the Potency is reported as “inactive”.
In the case of O=c1[nH]c(=O)n(Cl)c(=O)n1Cl, the Potency is reported as “inactive”.
For O=C(CS(=O)C(c1ccccc1)c1ccccc1)NO (centres undefined), the Potency was “inactive”.
Clc1ccc(C2(Cn3cncn3)OCCO2)c(Cl)c1 was tested, and the Potency was “inactive”.
In the case of CN1CCCC(=C(c2cccs2)c2cccs2)C1, the Potency is reported as “inactive”.
For CC[N+](C)(CC)CCOC(=O)C(O)(c1ccccc1)c1ccccc1, the Potency was “inactive”.
